Rows were chosen to be rich in hits. Some 8.7% of all compounds tested hit in one or more screens of this group.
Pf growth 96h: inhibits malaria parasite growth, 96 h; P. falciparum luciferase reporter growth, 96 h; Potency, µM (top dose mostly 28.7 µM), for inactives: at the highest dose activity change, negative = inhibition, hits mostly inhibitors; 320,000 tested, 6.9% active; AID 504834
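P. falciparum expressing integrated firefly luciferase, in erythrocytes at 2% hematocrit, 0.05% parasitemia, incubated with compounds 96 h at 37 C, 5% CO2. Growth inhibition read as loss of luminescence; two-generation exposure targets delayed-death apicoplast inhibitors.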
Pf growth 48h: inhibits P. falciparum growth in the first generation, 48 h; P. falciparum luciferase growth in erythrocytes, 48 h; Potency, µM (highest dose often 28.7 µM), without a hit: at the highest dose activity change, negative = inhibition, actives largely listed as inhibitors; 310,000 tested, 5.9% active; AID 504832
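In quantitative HTS format, infected erythrocytes bearing luciferase-reporter parasites were treated for a single generation at 37 C. Luminescence after adding detection reagent served as the growth measure.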
AMA1-RON2 inh: AMA1-RON2 (P. falciparum) interaction inhibition | AID 720542 | 360,000 tested, 0.2% active | AlphaScreen AMA1-biotinylated RON2 peptide binding | Potency, µM (highest dose often 58.2 µM), for inactives: at the highest dose activity change, negative = inhibition, hits mostly inhibitors;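 note: 0% = vehicle wells and -100% = peptide control; nearly all actives have a fitted effect of over 45% in size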
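AMA1 (3D7) with his tag at 25 nM final met compounds first, then biotinylated RON2 peptide at 25 nM; detection used donor plus acceptor beads, 10 µg/mL apiece, read by AlphaScreen after 30 min at room temperature.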
VACV Venus inh: vaccinia inhibition (Venus reporter) | Vaccinia virus Venus reporter expression, fluorescence | Potency, µM (top dose mostly 36.5 µM), for the others: at the highest dose activity change, negative = inhibition, most hits filed as inhibitors | 330,000 tested, 0.46% active | AID 720580; calls by dose curve; tested in A549 cells; note: nearly all actives have a fitted effect of over 30% in size
VACV mCherry inh: vaccinia inhibition (mCherry reporter); Vaccinia virus mCherry reporter infection, fluorescence; Potency, µM (series often up to 36.5 µM), for the others: at the highest dose activity change, negative = inhibition, actives largely listed as inhibitors; 310,000 tested, 0.63% active; AID 720579; calls by dose curve; tested in A549 cells; note: nearly all actives have a fitted effect of over 35% in size
An asterisk follows results filed as active; i = inactive; ? = inconclusive; · = not tested or not shown; ! = not confirmed by another sample; [ ] = remark or other dose. Unless noted, calls come from the whole dose curve; as a rule, active = well fitted curve in the direction sought with a large enough effect; inconclusive = small, poorly fitted or top-dose-only effect, or another doubt; inactive = no such curve, though single readings can be large; an effect the other way counts as inactive or inconclusive. Unless noted, % is set by controls: 0 for no effect and ±100 for the full control effect; potency is the fitted concentration of half-maximal effect.

SMILES	Pf growth 96h	Pf growth 48h	AMA1-RON2 inh	VACV Venus inh	VACV mCherry inh
CC(C)C(NS(C)(=O)=O)c1nnc2n1CCN(Cc1ccc(Cl)cc1)CC2 (stereo not drawn)	·	·	·	-11%	-22%
CCC1(C2=NCCN2)Cc2ccccc2O1 (stereo not drawn)	7.6µM*!	5%	-1%	-16%	-25%
COc1cccc2cc(S(=O)(=O)c3ccc(F)c(C)c3)c(=O)oc12	·	·	·	1%	-11%
NC(=S)N/N=C/c1ccccc1O	1µM*	0.33µM*	48%	·	·
CCOC(=O)N1CCc2c(sc(NC(=O)c3ccc(Cl)s3)c2C(N)=O)C1	13µM*	?	·	·	·
CCOC(=O)C1=C(CN2CCN(c3cc(C)ccc3C)CC2)NC(=O)NC1c1ccccc1 (stereo not drawn)	·	·	·	-14%	-22%
Cc1ccc(CN2COc3ccc4c(-c5ccccc5)cc(=O)oc4c3C2)cc1	·	·	·	-10%	-9%
CCn1c(=O)c2cc(C(=O)NC(C)C)sc2c2ccccc21	?	-15%	-16%	·	·
COc1ccc(C(=O)n2nc(-c3cccnc3)nc2NCc2ccccc2)cc1OC	·	·	·	-6%	-12%
Cc1ccccc1CC1(CO)CCCN(C(=O)c2ccccc2Cl)C1 (stereo not drawn)	9.3µM*	-3%	-3%	-8%	-14%
CCCCOc1ccc(C(=O)NCC(=O)NCC(c2ccc(OC)cc2)N2CCCC2)cc1 (stereo not drawn)	?	?	50%	-22%	?
COc1ccc(-c2ncncc2-c2ccc(OC)c(OC)c2)c(O)c1	-17%	-11%	11%	-23%	i
CCc1cc2cc(C)cc(C)c2nc1SCC(=O)N1CCN(C(=O)c2ccco2)CC1	8.3µM*	-24%	0%	-15%	·
COc1cccc(NC(=O)c2ccc(CN3CCN(c4ccccc4)CC3)cc2)c1	41%	12µM*	-26%	·	·
CC(=O)Oc1ccc(-c2ccc(C(=O)Nc3cccc(S(=O)(=O)N4CCOCC4)c3)cc2)cc1	?	?	-3%	?	16µM*
CCN(CC)c1ccc(NC(=O)C2CCCN(S(=O)(=O)c3ccc4c(c3)oc(=O)n4C)C2)c(C)c1 (stereo not drawn)	·	·	·	-17%	-14%
CCC12CN3CC(CC)(CN(C1)C3c1cccc(OC)c1O)C2=O (stereo not drawn)	·	·	·	-8%	-2%
COc1ccc(CNC(=O)c2ccc(NC(=O)N3CCCCc4ccccc43)cc2)c(OC)c1	·	·	·	-15%	i
COc1ccc(-c2cnc(C)o2)cc1S(=O)(=O)Nc1ccc(C)c(N(C)C)c1	·	·	·	-6%	-15%
N#Cc1cccc(NC(=O)c2ccccc2C(=O)O)c1	8%	20%	-7%	·	·
COc1ccc(C(=O)NCc2nnc(SC)n2-c2ccccc2C)c(OC)c1OC	·	·	·	10%	-9%
CC1(C)Cc2nc3sc4c(SCC(=O)O)ncnc4c3cc2CO1	?	0.83µM*	-7%	·	·
O=C(N/N=C/c1cn(-c2ccccc2)nc1-c1ccc(F)cc1)c1ccc2c(c1)OCO2	13µM*	?	-2%	-14%	·
Cc1ccc(C(=O)CCNc2ccc(Cl)cc2)o1	10µM*	·	-3%	-27%	·
COc1ccc([C@]23Cc4ccccc4C(O2)C2=C(CC(C)(C)CC2=O)O3)cc1	0.6µM*	?	·	·	·
SMILES	Pf growth 96h	Pf growth 48h	AMA1-RON2 inh	VACV Venus inh	VACV mCherry inh
CC(=O)Nc1ccc(NCC(O)COc2ccccc2)cc1 (stereo not drawn)	?	6%	-4%	-19%	·
Cc1ccc(S(=O)(=O)N2CCN(C(=O)CSc3nnc(-c4ccco4)o3)CC2)cc1	10µM*	·	-7%	·	·
COc1cccc(C(=O)Nc2nnc(Cc3ccc(OC)c(OC)c3)s2)c1	0%	12µM*	-1%	13%	i
O=C(CSc1nc2ccc(Nc3nc(N4CCOCC4)nc(N4CCOCC4)n3)cc2s1)N1CCOCC1	-7%	-1%	3%	-16%	i
COc1ccc(CNC(=O)CCC(=O)c2ccccc2)cc1	-28%	15µM*	-2%	·	·
CCc1cccc(CC)c1NC(=O)c1ccccc1CCc1ccccc1	0%	15µM*	-5%	-8%	-9%
COc1cc(SC)ccc1C(=O)Nc1nc2ccccc2[nH]1	0.17µM*	?	5%	-15%	-22%
Cc1ccccc1OCC(=O)Nc1ccc(N2CCOCC2)cc1N1CCOCC1	?	9.3µM*	-10%	·	·
C/C(=N\NC(=O)C1CC1)c1ccc(Cl)c(Cl)c1	4.1µM*	·	12%	-16%	-1%
CCOC(=O)c1c(C)[nH]c(C2=NNC(=Nc3ccccc3)SC2)c1C	3.7µM*	3.3µM*	19%	·	·
Cc1cccc(NC(=O)CN(C)S(=O)(=O)c2cnc[nH]2)c1	1%	46%	6%	-1%	·
C=CCn1c(COc2ccc(Cl)cc2)nnc1SCc1ccc(C#N)cc1	-25%[5.75 µM]	?	-7%	·	·
CN(C)S(=O)(=O)c1cccc(C(=O)C2=C3SC=C(c4ccccc4)N3CC2)c1	3.3µM*	-19%	7%	-15%	0%
COc1ccccc1C(=O)N1CCN(c2nc3cc(C)c(C)cc3cc2C#N)CC1	10µM*	?	9%	-29%	-18%
COc1ccc(S(=O)(=O)N(C(C)=O)c2ccc(OC(C)=O)c3ccccc23)cc1[N+](=O)[O-]	-3%	6.6µM*	-11%	·	·
Cc1ncc(CO)c(/C=N/Nc2ccc(C(F)(F)F)cn2)c1O	2.3µM*	?	-17%	-17%	?
C#CCOCCOCCOCCNc1nc(N2CCN(C(=O)CCCCCCCCCCNC(=O)Cn3cc(CCCCCN)nn3)CC2)nc(N2CCN(C(=O)CCCCCCCCCCNC(=O)Cn3cc(C[C@@H](C)O)nn3)CC2)n1	0.29µM*	0.33µM*	?	?	-16%
O=C(Nc1ccc2nccnc2c1)N1CCCCCC1	·	·	·	-8%	-8%
O=C(Nc1cccc(N2CCC(NCc3cnn(-c4ccccc4)n3)CC2)c1)c1cccnc1	·	·	·	-8%	-12%
OCc1cnc(SCc2cccc(F)c2)n1Cc1ccc(F)cc1	·	·	·	-7%	-14%
Nc1nc(-c2ccc(F)cc2)cc(C(F)(F)F)n1	·	5%	-4%	-23%	-10%
Cc1c(Cl)ccc2sc(N3CCN(C(=O)CS(=O)(=O)c4ccccc4)CC3)nc12	·	·	·	-10%	i
Cn1nc(C(=O)Nc2ccc(S(=O)(=O)N3CCCCC3)cc2)c2ccccc2c1=O	8.3µM*	?	-7%	-14%	i
CCCSc1nc(-c2ccccc2)[nH]c1S(=O)(=O)c1ccc(C)cc1	·	·	·	-17%	-16%
CC(/C=N/NC(=O)NC1CCCCC1)=C\c1ccccc1	-5%	10µM*	-23%	-13%	-21%

Screening results (PubChem)
